Laboratory results as given in PubChem BioAssay (EPA / NIEHS).
Records with an inconclusive call do not appear. Active and inactive are the calls of the source. The calls were made as follows: active = hit-call score of the fitted dose curve at least 0.9, where 1 is the maximum; inconclusive = response in the unintended direction; inactive = score below 0.9.

Key:
[1] = TOX21_p53_BLA_p2_viability: Viability Assessment in the Tox21 HCT-116 p53 Agonism Beta-lactamase Assay, Phase 2 (AID 2283591);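 also: compound exposure lasted 16 h at 37 °C; actives lower the ATP signal meaning cytotoxicity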
Procedure, shortened: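 Cytotoxicity readout: CellTiter-Glo ATP luminescence, 30 min at room temperature, after the beta-lactamase read. Cells were HCT116 exposed 16 h at 37C to compounds pin-transferred at 217-fold dilution from DMSO stocks.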

[2] = molecular target: Cellular tumor antigen p53 (Homo sapiens) (UniProt P04637); experiment: TOX21_p53_BLA_p2_ratio: Tox21 HCT-116 p53 Agonism Beta-lactamase Assay, Ratio, Phase 2 (AID 2283592)
Procedure, shortened: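 Read-out is the blue/green (460/530 nm, 405 nm excitation) ratio after 2 h CCF4-AM loading, fitted as gain versus DMSO. Compounds, pinned at 217-fold dilution from DMSO stocks, stayed 16 h on HCT-116 beta-lactamase reporter cells seeded 5 h earlier.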

[3] = TOX21_p53_BLA_p3_viability: Viability Assessment in the Tox21 HCT-116 p53 Agonism Beta-lactamase Assay, Phase 3 (AID 2283593);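 also: cells exposed to compound for 16 h before reading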
Procedure, shortened: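 Cellular ATP was quantified by CellTiter-Glo luminescence, read after 30 min at room temperature. Beforehand, HCT116 cells (4000/well) received compound 5 h post-seeding, 217-fold diluted from DMSO, then incubated 16 h at 37C.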

[4] = molecular target: Cellular tumor antigen p53 (Homo sapiens) (UniProt P04637); experiment: TOX21_p53_BLA_p3_ratio: Tox21 HCT-116 p53 Agonism Beta-lactamase Assay, Ratio, Phase 3 (AID 2283596)
Procedure, shortened: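 Cells were seeded at 4000/well, rested 5 h at 37C, then dosed with DMSO compound solutions (217-fold dilution) for 16 h. CCF4-AM substrate was loaded for 2 h at room temperature, and the 460/530 nm emission ratio was fitted for gain of signal versus DMSO.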

[5] = molecular target: Cellular tumor antigen p53 (Homo sapiens) (UniProt P04637); experiment: TOX21_p53_BLA_p5_ratio: Tox21 HCT-116 p53 Agonism Beta-lactamase Assay, Ratio, Phase 5 (AID 2283599)
Procedure, shortened: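 Beta-lactamase reporter ratio (blue 460 nm over green 530 nm, 405 nm excitation) after 2 h CCF4-AM loading, in HCT-116 cells exposed 16 h at 37 C to compounds pinned at 217-fold dilution. Increases relative to DMSO baseline scored.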

[6] = TOX21_p53_BLA_p5_viability: Viability Assessment in the Tox21 HCT-116 p53 Agonism Beta-lactamase Assay, Phase 5 (AID 2283600)
Procedure, shortened: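 Viability came from CellTiter-Glo ATP luminescence, read after 30 min at room temperature. Before this, HCT-116 p53-bla cells (4000/well) had 16 hours of compound exposure at 37C, with DMSO stocks diluted 217-fold on transfer.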

[7] = molecular target: Cellular tumor antigen p53 (Homo sapiens) (UniProt P04637); experiment: TOX21_p53_BLA_p4_ratio: Tox21 HCT-116 p53 Agonism Beta-lactamase Assay, Ratio, Phase 4 (AID 2283601)
Procedure, shortened: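 Signal is the blue/green (460nm/530nm) ratio of cleaved versus uncleaved CCF4-AM substrate, read after 2 h substrate loading. Cells were HCT116 carrying the p53-responsive beta-lactamase reporter, dosed 16 h at 37C, 5% CO2; CellTiter-Glo measured in parallel.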

Measured: outcome

Cellular tumor antigen p53 (Homo sapiens), sequence (P04637 whole entry, looked up): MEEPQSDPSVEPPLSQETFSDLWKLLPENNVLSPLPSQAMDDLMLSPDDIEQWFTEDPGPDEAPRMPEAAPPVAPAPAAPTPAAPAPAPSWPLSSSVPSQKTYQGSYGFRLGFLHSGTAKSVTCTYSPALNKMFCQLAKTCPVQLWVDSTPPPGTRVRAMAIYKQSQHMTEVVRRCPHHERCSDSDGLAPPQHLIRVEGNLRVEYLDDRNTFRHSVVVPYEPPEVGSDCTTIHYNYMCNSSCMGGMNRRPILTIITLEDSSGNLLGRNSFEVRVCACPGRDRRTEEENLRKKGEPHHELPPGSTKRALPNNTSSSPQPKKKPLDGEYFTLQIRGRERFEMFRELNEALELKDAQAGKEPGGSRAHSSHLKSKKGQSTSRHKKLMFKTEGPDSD

Cc1occc1SSc1ccoc1C
inactive: [1] | [2] | [3] | [4] | [5] | [6]

COc1cc(NS(=O)(=O)c2ccc(N)cc2)nc(OC)n1
inactive: [1] | [2] | [3] | [4] | [5] | [6] | [7]

CCCCc1nc(Cl)c(CO)n1Cc1ccc(-c2ccccc2-c2nn[nH]n2)cc1
inactive: [1] | [2] | [3] | [4] | [5] | [6] | [7]
